Common to all, as to assay: DAPPL (digital affinity profiling via proximity ligation, sequencing); 10 mM Tris-HCl pH 7.5, 50 mM NaCl, 1 mM DTT, 4% glycerol, room temperature, 30 min; GST-TFs on glutathione beads, 16-mer random dsDNA library, 0.1% formaldehyde crosslink after washing; high values mean tight binding
Holding throughout (conditions): protein: recombinant; tags: N-terminal GST; dsDNA, one strand shown

The target of one assay is T1, ERF (Homo sapiens, UniProt P50548 1-548).
T1 sequence: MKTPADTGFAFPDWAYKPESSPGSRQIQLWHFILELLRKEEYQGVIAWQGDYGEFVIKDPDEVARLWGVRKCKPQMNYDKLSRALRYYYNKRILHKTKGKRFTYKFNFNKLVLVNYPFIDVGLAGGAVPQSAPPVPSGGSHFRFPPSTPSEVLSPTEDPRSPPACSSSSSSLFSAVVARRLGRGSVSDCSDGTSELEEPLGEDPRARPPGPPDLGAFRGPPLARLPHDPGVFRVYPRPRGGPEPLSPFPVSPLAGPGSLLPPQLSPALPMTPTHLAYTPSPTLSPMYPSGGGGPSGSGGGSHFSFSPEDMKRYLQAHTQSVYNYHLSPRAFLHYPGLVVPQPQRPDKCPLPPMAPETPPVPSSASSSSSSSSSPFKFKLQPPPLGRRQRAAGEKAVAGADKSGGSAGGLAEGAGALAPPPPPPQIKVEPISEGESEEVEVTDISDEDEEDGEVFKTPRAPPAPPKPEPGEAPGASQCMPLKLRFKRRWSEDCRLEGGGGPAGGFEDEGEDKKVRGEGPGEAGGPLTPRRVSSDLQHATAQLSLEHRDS
In a few lines:
(§1)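 Human transcription factors carrying a GST fusion were produced in yeast, bound to glutathione beads, tagged with DNA barcodes and pooled together with a tag-only sample. Each pool was held with 200 nmole of a random double-stranded 16-mer DNA library in Tris/NaCl/DTT/glycerol buffer for 30 min at room temperature, then washed, crosslinked in 0.1% formaldehyde, proximity-ligated with BsaI/T4 ligase (1 h, 37 °C), PCR-amplified and sequenced on an Illumina NextSeq500. Binding signal is the read frequency of each hexamer for a given factor divided by its frequency in the tag-only sample.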

The next assay addresses T2, ETS2 (Homo sapiens, UniProt P15036 1-469).
T2 sequence: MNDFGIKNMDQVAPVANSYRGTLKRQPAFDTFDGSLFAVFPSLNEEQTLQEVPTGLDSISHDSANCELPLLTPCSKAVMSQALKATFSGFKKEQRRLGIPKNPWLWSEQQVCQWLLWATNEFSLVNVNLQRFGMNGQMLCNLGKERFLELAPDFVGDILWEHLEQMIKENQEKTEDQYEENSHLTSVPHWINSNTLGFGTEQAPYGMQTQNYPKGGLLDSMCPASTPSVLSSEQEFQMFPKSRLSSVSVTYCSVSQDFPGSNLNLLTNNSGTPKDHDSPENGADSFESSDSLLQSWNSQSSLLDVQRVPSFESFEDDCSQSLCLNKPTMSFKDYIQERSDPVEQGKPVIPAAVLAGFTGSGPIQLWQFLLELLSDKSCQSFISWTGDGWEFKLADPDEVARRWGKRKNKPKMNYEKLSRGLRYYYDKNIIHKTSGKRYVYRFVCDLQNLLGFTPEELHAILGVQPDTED
The method in brief:
as §1

The target of a further assay is T3, ETV7 (Homo sapiens, UniProt Q9Y603 1-341).
T3 sequence: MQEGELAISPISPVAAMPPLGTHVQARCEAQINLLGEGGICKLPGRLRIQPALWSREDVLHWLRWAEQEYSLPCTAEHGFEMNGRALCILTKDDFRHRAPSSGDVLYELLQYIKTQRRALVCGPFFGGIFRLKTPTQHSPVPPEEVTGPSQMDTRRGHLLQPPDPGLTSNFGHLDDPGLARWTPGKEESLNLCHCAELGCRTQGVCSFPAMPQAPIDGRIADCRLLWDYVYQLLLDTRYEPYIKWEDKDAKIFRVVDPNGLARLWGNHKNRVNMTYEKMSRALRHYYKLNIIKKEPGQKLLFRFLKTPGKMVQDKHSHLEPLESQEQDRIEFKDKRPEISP
In a few lines: as §1

Another assay concerns the target T4, ELF5 (Homo sapiens, UniProt Q9UKW6-2 1-255).
T4 sequence: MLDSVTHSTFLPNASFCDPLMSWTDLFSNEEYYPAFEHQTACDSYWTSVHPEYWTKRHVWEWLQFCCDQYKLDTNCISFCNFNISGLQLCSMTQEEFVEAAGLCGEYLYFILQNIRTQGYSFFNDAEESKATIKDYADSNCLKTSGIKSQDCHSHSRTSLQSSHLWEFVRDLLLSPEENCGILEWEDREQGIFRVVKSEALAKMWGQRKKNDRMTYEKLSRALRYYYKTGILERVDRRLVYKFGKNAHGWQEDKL
The method in brief:
as §1

For another assay, the target named is T5, ETV3 (Homo sapiens, UniProt P41162-2 1-143).
T5 sequence: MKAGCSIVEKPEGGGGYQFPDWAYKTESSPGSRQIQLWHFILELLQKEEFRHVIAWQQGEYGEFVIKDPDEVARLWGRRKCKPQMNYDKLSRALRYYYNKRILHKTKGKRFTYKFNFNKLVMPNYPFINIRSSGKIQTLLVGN
In a few lines:
as §1

Another assay has as its target T6, SPDEF (Homo sapiens, UniProt O95238 1-335).
T6 sequence: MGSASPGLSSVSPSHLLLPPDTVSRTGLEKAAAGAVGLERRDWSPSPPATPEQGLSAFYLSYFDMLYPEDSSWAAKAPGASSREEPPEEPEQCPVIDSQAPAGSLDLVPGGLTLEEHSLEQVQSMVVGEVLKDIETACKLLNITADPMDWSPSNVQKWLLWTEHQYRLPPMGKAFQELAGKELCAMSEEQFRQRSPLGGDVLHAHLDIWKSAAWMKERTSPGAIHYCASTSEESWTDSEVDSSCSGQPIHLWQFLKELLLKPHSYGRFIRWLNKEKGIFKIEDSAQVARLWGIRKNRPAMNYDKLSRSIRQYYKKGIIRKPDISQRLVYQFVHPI
The method in brief: as §1

The target of a further assay is ETV6 (Homo sapiens, UniProt P41212 1-452). The method in brief:
as §1

Sequence of ETV6 (P41212 whole entry): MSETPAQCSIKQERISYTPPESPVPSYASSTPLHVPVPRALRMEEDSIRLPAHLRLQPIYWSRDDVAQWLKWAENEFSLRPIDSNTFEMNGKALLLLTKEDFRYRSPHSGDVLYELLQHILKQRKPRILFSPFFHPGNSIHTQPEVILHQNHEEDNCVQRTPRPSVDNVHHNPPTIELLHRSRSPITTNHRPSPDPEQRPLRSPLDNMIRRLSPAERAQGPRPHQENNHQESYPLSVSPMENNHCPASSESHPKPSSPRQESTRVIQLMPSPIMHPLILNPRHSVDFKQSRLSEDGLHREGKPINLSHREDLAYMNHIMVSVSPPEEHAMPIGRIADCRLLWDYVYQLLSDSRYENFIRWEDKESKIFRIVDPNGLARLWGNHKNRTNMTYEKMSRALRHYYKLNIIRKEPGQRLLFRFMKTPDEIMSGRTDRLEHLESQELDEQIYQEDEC

For GTCTAA, the binding signal in the assay with ERF is 1.12 fold enrichment (6-mer frequency, TF over GST control); with ETS2, 1.04 fold enrichment (6-mer frequency, TF over GST control); with ETV7 it was 1.05 fold enrichment (6-mer frequency, TF over GST control); with ELF5, 1.03 fold enrichment (6-mer frequency, TF over GST control).
Regarding GCCCAT, the binding signal with ERF is 1.05 fold enrichment (6-mer frequency, TF over GST control); in the assay with ETS2 it was 1 fold enrichment (6-mer frequency, TF over GST control); with ELF5, 1.01 fold enrichment (6-mer frequency, TF over GST control); with ETV3 it was 1.01 fold enrichment (6-mer frequency, TF over GST control).
Regarding GTTCGA, the binding signal in the assay with ERF is 1.23 fold enrichment (6-mer frequency, TF over GST control); with ETS2, 1.12 fold enrichment (6-mer frequency, TF over GST control); with SPDEF, 1.01 fold enrichment (6-mer frequency, TF over GST control); with ETV7, 1.13 fold enrichment (6-mer frequency, TF over GST control); with ETV3 it was 1.06 fold enrichment (6-mer frequency, TF over GST control); with ETV6, 1.02 fold enrichment (6-mer frequency, TF over GST control).
Consider AAACGA, for which the binding signal is 1.17 fold enrichment (6-mer frequency, TF over GST control) with ERF; 1.15 fold enrichment (6-mer frequency, TF over GST control) with ETS2; 1.03 fold enrichment (6-mer frequency, TF over GST control) in the assay with SPDEF; 1.05 fold enrichment (6-mer frequency, TF over GST control) with ETV7; 1.09 fold enrichment (6-mer frequency, TF over GST control) in the assay with ELF5; 1.07 fold enrichment (6-mer frequency, TF over GST control) with ETV3. Further, in the assay with ETV6, the binding signal was 1.12 fold enrichment (6-mer frequency, TF over GST control).
For the sequence CTGTAA, the binding signal was 1.2 fold enrichment (6-mer frequency, TF over GST control) in the assay with ERF; 1.09 fold enrichment (6-mer frequency, TF over GST control) in the assay with ETS2; 1.03 fold enrichment (6-mer frequency, TF over GST control) with ELF5; 1.12 fold enrichment (6-mer frequency, TF over GST control) in the assay with ETV3; 1.03 fold enrichment (6-mer frequency, TF over GST control) with ETV6.
In the case of CAACAA, the binding signal with ERF was 1.05 fold enrichment (6-mer frequency, TF over GST control); with ETS2, 1.08 fold enrichment (6-mer frequency, TF over GST control); with ETV7 it was 1.02 fold enrichment (6-mer frequency, TF over GST control); with ELF5 it was 1.03 fold enrichment (6-mer frequency, TF over GST control); with ETV3 it was 1.08 fold enrichment (6-mer frequency, TF over GST control); with ETV6 it was 1.01 fold enrichment (6-mer frequency, TF over GST control).
Consider TAAGGT, for which the binding signal with ERF is 1.06 fold enrichment (6-mer frequency, TF over GST control); in the assay with ETS2 it was 1.06 fold enrichment (6-mer frequency, TF over GST control); with SPDEF, 1.15 fold enrichment (6-mer frequency, TF over GST control); with ETV7, 1.04 fold enrichment (6-mer frequency, TF over GST control); with ELF5, 1.05 fold enrichment (6-mer frequency, TF over GST control); with ETV3 it was 1.11 fold enrichment (6-mer frequency, TF over GST control). Also, the binding signal with ETV6 was 1.08 fold enrichment (6-mer frequency, TF over GST control).
As to GGCCCT, the binding signal in the assay with ERF is 1.02 fold enrichment (6-mer frequency, TF over GST control); with ETV7 it was 1.03 fold enrichment (6-mer frequency, TF over GST control); with ETV3, 1.03 fold enrichment (6-mer frequency, TF over GST control).
For TGCTGT, the binding signal is 1.08 fold enrichment (6-mer frequency, TF over GST control) with ERF; 1.15 fold enrichment (6-mer frequency, TF over GST control) with ETS2; 1.13 fold enrichment (6-mer frequency, TF over GST control) with ETV7; 1.03 fold enrichment (6-mer frequency, TF over GST control) with ETV6.
CCTAGA: the binding signal with ERF is 1.05 fold enrichment (6-mer frequency, TF over GST control); with ETS2, 1.05 fold enrichment (6-mer frequency, TF over GST control); with SPDEF, 1.01 fold enrichment (6-mer frequency, TF over GST control).
As for AGGTTT, the binding signal with ERF was 1.13 fold enrichment (6-mer frequency, TF over GST control); with ETS2 it was 1.01 fold enrichment (6-mer frequency, TF over GST control); with SPDEF it was 1.02 fold enrichment (6-mer frequency, TF over GST control); in the assay with ETV7 it was 1.08 fold enrichment (6-mer frequency, TF over GST control); with ELF5, 1.04 fold enrichment (6-mer frequency, TF over GST control); in the assay with ETV3, 1.11 fold enrichment (6-mer frequency, TF over GST control). The binding signal with ETV6 was 1.03 fold enrichment (6-mer frequency, TF over GST control).
With AACGTA, the binding signal was 1.05 fold enrichment (6-mer frequency, TF over GST control) with ERF; 1.01 fold enrichment (6-mer frequency, TF over GST control) with SPDEF; 1.05 fold enrichment (6-mer frequency, TF over GST control) with ETV7; 1 fold enrichment (6-mer frequency, TF over GST control) with ELF5; 1.04 fold enrichment (6-mer frequency, TF over GST control) with ETV3; 1.03 fold enrichment (6-mer frequency, TF over GST control) with ETV6.
For the sequence GGCTTG, the binding signal in the assay with ERF is 1.01 fold enrichment (6-mer frequency, TF over GST control); in the assay with ETS2, 1.06 fold enrichment (6-mer frequency, TF over GST control); with ETV7 it was 1.14 fold enrichment (6-mer frequency, TF over GST control).
As for GGAATT, the binding signal with ERF was 1.08 fold enrichment (6-mer frequency, TF over GST control); with ETS2 it was 1.21 fold enrichment (6-mer frequency, TF over GST control); with SPDEF it was 1.16 fold enrichment (6-mer frequency, TF over GST control); in the assay with ETV7, 1.15 fold enrichment (6-mer frequency, TF over GST control); in the assay with ELF5 it was 1.28 fold enrichment (6-mer frequency, TF over GST control); with ETV3, 1.2 fold enrichment (6-mer frequency, TF over GST control). Besides, the binding signal in the assay with ETV6 was 1.14 fold enrichment (6-mer frequency, TF over GST control).
With TTTGAG, the binding signal with ERF is 1.13 fold enrichment (6-mer frequency, TF over GST control); with ETS2 it was 1.08 fold enrichment (6-mer frequency, TF over GST control); with SPDEF, 1.04 fold enrichment (6-mer frequency, TF over GST control); with ETV7, 1.1 fold enrichment (6-mer frequency, TF over GST control); with ELF5, 1.03 fold enrichment (6-mer frequency, TF over GST control); with ETV3 it was 1.22 fold enrichment (6-mer frequency, TF over GST control). Further, the binding signal with ETV6 was 1.02 fold enrichment (6-mer frequency, TF over GST control).
On to CAGAAT, for which the binding signal with ERF is 1 fold enrichment (6-mer frequency, TF over GST control); in the assay with SPDEF it was 1.06 fold enrichment (6-mer frequency, TF over GST control); in the assay with ELF5, 1.02 fold enrichment (6-mer frequency, TF over GST control); with ETV6, 1.02 fold enrichment (6-mer frequency, TF over GST control).
Take GCAATA: the binding signal with ERF is 1.03 fold enrichment (6-mer frequency, TF over GST control); with ETS2, 1.04 fold enrichment (6-mer frequency, TF over GST control); with SPDEF, 1.04 fold enrichment (6-mer frequency, TF over GST control); with ETV7, 1.08 fold enrichment (6-mer frequency, TF over GST control); with ETV3 it was 1.04 fold enrichment (6-mer frequency, TF over GST control); with ETV6 it was 1.03 fold enrichment (6-mer frequency, TF over GST control).
Take CGCCAA: the binding signal in the assay with ERF is 1.07 fold enrichment (6-mer frequency, TF over GST control); with ETS2, 1.04 fold enrichment (6-mer frequency, TF over GST control); with ETV7 it was 1.01 fold enrichment (6-mer frequency, TF over GST control); in the assay with ETV3, 1.04 fold enrichment (6-mer frequency, TF over GST control); in the assay with ETV6 it was 1.03 fold enrichment (6-mer frequency, TF over GST control).
